Here are results for six compounds from PubChem BioAssay (Tox21).

In test [1] the target is Peroxisome proliferator-activated receptor delta (Homo sapiens) (UniProt Q03181). Put plainly: qHTS assay to identify small molecule agonists of the peroxisome proliferator-activated receptor delta (PPARd) signaling pathway (AID 743212; calls by dose curve). The method in brief: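 Tox21 library screened in GeneBLAzer PPARd UAS-bla HEK293H cells. After compound treatment at 37 C, a FRET-based beta-lactamase substrate was applied for 2 h and fluorescence recorded.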
Sequence of Peroxisome proliferator-activated receptor delta (Homo sapiens) (Q03181 whole entry, looked up): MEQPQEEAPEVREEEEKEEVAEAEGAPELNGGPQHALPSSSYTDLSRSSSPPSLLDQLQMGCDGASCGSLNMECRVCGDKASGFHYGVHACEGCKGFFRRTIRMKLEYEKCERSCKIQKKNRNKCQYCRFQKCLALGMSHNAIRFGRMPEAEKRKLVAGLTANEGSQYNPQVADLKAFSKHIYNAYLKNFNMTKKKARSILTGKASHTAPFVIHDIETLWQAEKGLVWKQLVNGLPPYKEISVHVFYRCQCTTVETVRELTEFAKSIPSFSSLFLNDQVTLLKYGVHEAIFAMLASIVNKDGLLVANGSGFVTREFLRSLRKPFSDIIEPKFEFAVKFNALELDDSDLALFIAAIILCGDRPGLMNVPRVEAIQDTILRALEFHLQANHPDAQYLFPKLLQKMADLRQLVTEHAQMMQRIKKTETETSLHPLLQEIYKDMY
A general note: In qHTS, concentration-response curves come from the screen itself.

Test [2] in a line: qHTS assay to identify small molecule antagonists of the peroxisome proliferator-activated receptor delta (PPARd) signaling pathway - cell viability counter screen (AID 743213). Note: nearly all actives have a fitted effect of over 50% in size. Note: potency is the fitted concentration of half-maximal effect. In outline:
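Cytotoxicity counter screen: CellTiter-Glo luminescence read 30 min after addition, in the same wells as the reporter assay. There, PPARd UAS-bla HEK293H cells (3000/well) were treated 17 h at 37 C with compound and 300 nM L165041.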

In test [3] the target is Peroxisome proliferator-activated receptor delta (Homo sapiens) (UniProt Q03181). Put plainly: qHTS assay to identify small molecule antagonists of the peroxisome proliferator-activated receptor delta (PPARd) signaling pathway (AID 743215; active = well fitted inhibition curve with a large enough effect in the signal ratio in the repeat runs, not every such curve was filed as active; the % refers to the signal ratio;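 note: cells stimulated with agonist L165041 at 300 nM final during compound exposure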; note: potency is the fitted concentration of half-maximal effect). In outline: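 Here, a reporter line (HEK293H, beta-lactamase under a UAS) measures PPARd signaling. Compounds are tested against agonist L165041 at 300 nM final concentration over 17 h at 37 C, with fluorescence read after substrate.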

Test [4] is described as follows: qHTS assay to identify small molecule agonists of the farnesoid-X-receptor (FXR) signaling pathway - cell viability counter screen (AID 743218). Note: nearly all actives have a fitted effect of over 45% in size. Note: potency is the fitted concentration of half-maximal effect. The method in brief: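 Quantitative HTS counter screen measuring ATP-based viability via CellTiter-Glo luminescence in HEK 293T cells carrying a UAS-driven beta-lactamase reporter, after 16 h compound exposure at 37 C.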

Test [5] addresses Bile acid receptor (Homo sapiens) (UniProt Q96RI1). Put plainly: qHTS assay to identify small molecule agonists of the farnesoid-X-receptor (FXR) signaling pathway (AID 743220; active = well fitted activation curve with a large enough effect in the signal ratio in the repeat runs, not every such curve was filed as active; the % refers to the signal ratio). The method in brief: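 FXR-UAS-bla HEK 293T cells carrying a UAS-driven beta-lactamase reporter were plated for 5 h at 37C/5% CO2, then exposed to DMSO-dissolved Tox21 10K compounds for 16 h at 37C. A LiveBLAzer B/G FRET substrate was loaded for 2 h at room temperature before fluorescence reading.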

Test [6] in a line: qHTS assay to identify small molecule antagonists of the farnesoid-X-receptor (FXR) signaling pathway - cell viability counter screen (AID 743221; active = well fitted cell-killing curve with a large enough effect in the repeat runs, not every such curve was filed as active; note: nearly all actives have a fitted effect of over 50% in size). In outline: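 After a 5 h settling period, FXR-bla HEK 293T cells receive compound and chenodeoxycholic acid (50 uM final) and incubate 16 h at 37 C; CellTiter-Glo luminescence, read after 30 min at room temperature, reports cell viability.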

Test [7] addresses Vitamin D3 receptor (Homo sapiens) (UniProt P11473). Put plainly: qHTS assay to identify small molecule agonists of the vitamin D receptor (VDR) signaling pathway (AID 743222; calls by dose curve). The method in brief:
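Tox21 cell reporter format: VDR-bla line, 16 h compound exposure in 5% CO2 at 37C, then fluorescence intensity after 2 h with LiveBLAzer B/G FRET substrate.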

Test [8] has the same target. The test is described as follows: qHTS assay to identify small molecule antagonists of the vitamin D receptor (VDR) signaling pathway (AID 743223; active = well fitted inhibition curve with a large enough effect in the signal ratio in the repeat runs, not every such curve was filed as active; the % refers to the signal ratio). In outline:
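Reporter line VDR-bla; stimulus 1alpha,25-(OH)2 vitamin D3, 3 nM final; compound co-addition, 16 h 37C/5% CO2; LiveBLAzer B/G substrate 2 h RT; fluorescence intensity.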

Test [9] can be described thus: qHTS assay to identify small molecule agonists of the vitamin D receptor (VDR) signaling pathway - cell viability counter screen (AID 743224). Note: nearly all actives have a fitted effect of over 50% in size. Note: potency is the fitted concentration of half-maximal effect. In outline: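 CellTiter-Glo viability readout on VDR-bla cells, measured after 16 h of compound treatment at 37C in the same wells.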
Test [10] can be described thus: qHTS assay to identify small molecule antagonists of the vitamin D receptor (VDR) signaling pathway - cell viability counter screen (AID 743225). Note: nearly all actives have a fitted effect of over 50% in size. In outline:
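Parallel cytotoxicity test: VDR-UAS-bla HEK 293T, 3 nM (final) 1-alpha,25-dihydroxyvitamin D3 with test compound, 16 h, 37C. Endpoint is CellTiter-Glo luminescence in the same wells.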

Test [11] is described as follows: qHTS assay to identify small molecule agonists of the NFkB signaling pathway - cell viability counter screen (AID 1159515; calls by dose curve; note: nearly all actives have a fitted effect of over 55% in size; note: potency is the fitted concentration of half-maximal effect). In outline:
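Tox21 library compounds were tested for cytotoxicity against NFkB-bla ME-180 cells during a 5 hr exposure at 37 C. CellTiter-Glo luminescence served as the viability read-out.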

Test [12] is described as follows: qHTS assay to identify small molecule agonists of the endoplasmic reticulum stress response signaling pathway (AID 1159516; active = well fitted activation curve with a large enough effect in the signal ratio in the repeat runs, not every such curve was filed as active; the % refers to the signal ratio). In outline: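 Fluorescence at 460 and 530 nm (405 nm excitation) reports beta-lactamase from an ER stress response element in HeLa cells treated 5 hr at 37 C.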
A short description of test [13]: qHTS assay to identify small molecule agonists of the endoplasmic reticulum stress response signaling pathway - cell viability counter screen (AID 1159517; calls by dose curve; note: nearly all actives have a fitted effect of over 50% in size; note: potency is the fitted concentration of half-maximal effect). The method in brief:
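In parallel with the ESRE reporter read, cytotoxicity was scored by CellTiter-Glo luminescence (30 min, room temperature) on HeLa ESRE-bla cells dosed for 5 hr.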

Test [14] can be described thus: qHTS assay to identify small molecule antagonists of the retinoid-related orphan receptor gamma (ROR-gamma) signaling pathway - cell viability counter screen (AID 1159520). Note: nearly all actives have a fitted effect of over 50% in size. Note: potency is the fitted concentration of half-maximal effect. In outline: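 Tet-on ROR gamma CHO cells were given compounds for 2 hr, then doxycycline hyclate at 1 uM final, and incubated 16 hr at 37 C. Viability was measured as ATP content by CellTiter-Glo luminescence.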

Test [15] has as its target Nuclear receptor ROR-gamma (Homo sapiens) (UniProt P51449). The test is described as follows: qHTS assay to identify small molecule antagonists of the retinoid-related orphan receptor gamma (ROR-gamma) signaling pathway (AID 1159521; note: nearly all actives have a fitted effect of over 50% in size; note: potency is the fitted concentration of half-maximal effect). In outline: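 Decreased RORE-driven luciferase luminescence indicates antagonism. Tet-on RORγ CHO cells received compound, then 1 uM final doxycycline 2 h later; signal read after 16 h incubation.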

The nature of test [16]: qHTS assay to identify small molecule agonists of the AP-1 signaling pathway - cell viability counter screen (AID 1159525; calls by dose curve; note: nearly all actives have a fitted effect of over 55% in size; note: potency is the fitted concentration of half-maximal effect). In outline:
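Same-well cytotoxicity counter screen of the Tox21 10K library in ME-180 cells. The readout is ATP-dependent luminescence after 5 h compound treatment. Data are normalised to DMSO and tetra n-octyl ammonium bromide controls.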

A short description of test [17]: qHTS assay to identify small molecule agonists of the AP-1 signaling pathway (AID 1159526; calls by dose curve).
Test [18] can be described thus: qHTS assay to identify small molecule agonists of the RXR signaling pathway - cell viability counter screen (AID 1159529). Note: nearly all actives have a fitted effect of over 50% in size. Note: potency is the fitted concentration of half-maximal effect. The method in brief:
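In this parallel viability measure, GeneBLAzer RXR-alpha HEK 293T cells (2% charcoal-stripped FBS) were given a 5 hr preincubation, treated with compounds 16 hr at 37 C, and read by CellTiter-Glo luminescence.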

Test [19] has as its target Bile acid receptor (Homo sapiens) (UniProt Q96RI1). Put plainly: qHTS assay to identify small molecule antagonists of the farnesoid-X-receptor (FXR) signaling pathway (AID 743217; active = well fitted inhibition curve with a large enough effect in the signal ratio in the repeat runs, not every such curve was filed as active; the % refers to the signal ratio). The method in brief:
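Test compounds are pin-transferred onto FXR-bla HEK 293T cells, then chenodeoxycholic acid is added at 50 uM final. After 16 h at 37 °C, LiveBLAzer B/G substrate is applied for 2 h at room temperature and fluorescence read.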

Several values for one entry are separate records, joined by “and”; a condition that tells them apart may be missing. Equal entries are not always repeated. Inconclusive results are not listed. Where a structure was tested more than once in an assay, its records may differ in their call. Activity calls are given as the source filed them. Unless noted, calls come from the whole dose curve; as a rule, active = well fitted curve in the direction sought with a large enough effect in the repeat runs; inconclusive = weak or mixed curves; inactive = no such curve, though single readings can be large; an effect the other way counts as inactive or inconclusive.

Sequence of Bile acid receptor (Homo sapiens) (Q96RI1 whole entry, looked up): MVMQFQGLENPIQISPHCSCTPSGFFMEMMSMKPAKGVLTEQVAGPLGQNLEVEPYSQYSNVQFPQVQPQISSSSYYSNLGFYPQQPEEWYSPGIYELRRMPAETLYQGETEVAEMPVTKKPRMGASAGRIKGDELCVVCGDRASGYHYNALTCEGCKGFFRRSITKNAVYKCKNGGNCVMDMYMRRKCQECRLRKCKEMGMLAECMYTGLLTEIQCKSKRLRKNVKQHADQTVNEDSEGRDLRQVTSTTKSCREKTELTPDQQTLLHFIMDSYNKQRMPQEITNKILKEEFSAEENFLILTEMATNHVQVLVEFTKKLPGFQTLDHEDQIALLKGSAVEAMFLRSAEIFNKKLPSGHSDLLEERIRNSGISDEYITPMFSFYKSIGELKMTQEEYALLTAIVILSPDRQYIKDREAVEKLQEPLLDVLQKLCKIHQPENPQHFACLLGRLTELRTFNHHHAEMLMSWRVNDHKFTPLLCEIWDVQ
Sequence of Vitamin D3 receptor (Homo sapiens) (P11473 whole entry, looked up): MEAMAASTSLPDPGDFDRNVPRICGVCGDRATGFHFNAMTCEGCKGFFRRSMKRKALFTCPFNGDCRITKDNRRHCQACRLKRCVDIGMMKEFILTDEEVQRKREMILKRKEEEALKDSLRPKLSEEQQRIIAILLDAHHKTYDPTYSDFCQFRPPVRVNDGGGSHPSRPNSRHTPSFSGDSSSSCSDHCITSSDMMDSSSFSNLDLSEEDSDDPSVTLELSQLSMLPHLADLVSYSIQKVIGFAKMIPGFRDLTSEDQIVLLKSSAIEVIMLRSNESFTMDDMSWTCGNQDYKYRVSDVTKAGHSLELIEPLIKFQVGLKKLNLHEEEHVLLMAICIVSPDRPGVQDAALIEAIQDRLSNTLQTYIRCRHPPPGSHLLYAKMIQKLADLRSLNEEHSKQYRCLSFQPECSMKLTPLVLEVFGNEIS

For the compound `CCCOC(=O)c1cc(O)c(O)c(O)c1`, the Potency entry in [1], in [2], in test [3], in test [4], in test [5] and in test [6] was “inactive” throughout. Besides, the Potency entry in [7], in test [8], in test [9], in test [10], in test [11] and in [13] was “inactive” in each case. For the same compound, the Potency entry in [14], in test [16], in test [17] and in [18] was “inactive” in each case. Also, the result in [12] was inactive. In addition, the Potency in test [15] is 27.2 µM (active).

On to `OCCOCCN1CCN(C(c2ccccc2)c2ccc(Cl)cc2)CC1` (stereo unspecified), for which the Potency entry in test [1], in test [3], in test [4], in test [6], in test [7] and in test [8] was “inactive” in each case. Besides, the Potency entry in test [9], in test [10], in test [11], in test [13], in test [14] and in test [16] was “inactive” throughout. Further, the Potency entry in [17] was “inactive”. Besides, the Potency in [2] was 43.1 µM (active); in [15] it was 47.9 µM (active) and inactive; in test [18] it was 21.6 µM (active). Besides, in test [12], the compound was classed as inactive.

Turning to `CC(C)(C)NCC(O)c1cc(O)cc(O)c1` (stereo unspecified), the Potency entry in test [2], in test [6], in test [9], in test [11], in test [13] and in test [14] was “inactive” in each case. For the same compound, the Potency result in test [15], in [16], in test [17] and in test [18] was “inactive” each time. Also, the outcome in [12] was inactive.

For the compound `O=C(O)c1cccc(C(=O)O)c1`, the Potency result in [1], in test [2], in [3], in [19], in test [4] and in test [5] was “inactive” throughout. The Potency result in [6], in [9], in test [10], in test [11], in test [13] and in test [14] was “inactive” in each case. In addition, the Potency result in test [15], in test [16], in test [17] and in [18] was “inactive” each time. Moreover, the compound was called inactive in [12].

For the compound `O=Cc1ccc(Cl)cc1`, the Potency result in test [1], in [2], in [3], in test [4], in test [6] and in test [7] was “inactive” each time. Further, the Potency entry in [8], in [9], in test [10], in [11], in test [13] and in [14] was “inactive” in each case. The Potency entry in test [15], in [16], in test [17] and in [18] was “inactive” throughout. In test [12], the call was inactive.

Consider `CC1=CC(=O)c2ccccc2C1=O`, for which the Potency in test [2] was 19.5 µM (active); in [3], 33.5 µM (active); in test [4] it was 24.5 µM (active); in test [9] it was 17.4 µM (active) and 11.9 µM (active); in [11], 24.5 µM (active); in [13], 43.6 µM (active). Besides, the Potency in test [14] was 15.4 µM (active) and 29.8 µM (active); in test [15], 12.2 µM (active); in [16], 17.4 µM (active); in test [18], 24.5 µM (active) and 21.3 µM (active). Moreover, the call in [12] was inactive.
